Measurements reported in the supplement of paper PMC4206461.
A number with no mark means an inactive call.

tested on: Pseudomonas aeruginosa PA14 dppBCDF deletion mutant; assay: respiration area under curve with compound as sole nitrogen source, 24 h (OmniLog AUC (arbitrary units)); higher = more respiration / better utilisation as nitrogen source; extreme values may be limits of the assay
Description: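 Biolog Phenotype MicroArray plates PM6-PM8: each di/tripeptide is the sole nitrogen source. Tetrazolium reduction was read in the OmniLog every 15 min for 24 h at 37°C and summarised as area under the respiration curve (arbitrary units). Values below 2000 count as no respiration. Strain is the dipeptide ABC transporter deletion mutant.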

| SMILES | respiration area under curve |
| --- | --- |
| CC(C)C[C@@H](NC(=O)CNC(=O)CN)C(=O)O (plate: PM8) | 4.75 |
| CC(C)C[C@H](NC(=O)CNC(=O)CN)C(=O)O (plate: PM8) | 0 |
